# Results: the supplement of paper PMC6555819
# What was measured:
# Assay in all cases: PBM binding z-score (relative to random genomic background probes); higher = stronger binding; sequences stand for … in GC…GCGATTGACAGCGTAGAATGAAGG
# [1] = test system: RARb homodimer (NR concentration 270 nM)
# Outline: (§1)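 Each nuclear receptor dimer, without ligand, was incubated for 1 h on custom Agilent 4×180K protein-binding microarrays. Binding was detected with antibodies against each partner (one per run), and scanned fluorescence was regression-normalized. The binding z-scores are referenced to random human genomic background probes.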
# [2] = test system: RARg:RXRa (NR concentration 270 nM, RXRa partner concentration 90 nM)
# Outline: as §1
# [3] = test system: RARg homodimer (NR concentration 270 nM)
# Outline: as §1
# [4] = test system: RXRa DBDmut IVT, anti-RXR (DBD mutation: RXRa K156A/R161A, NR concentration 90 nM)
# Outline: as §1
# [5] = test system: RXRa homodimer (NR concentration 180 nM)
# Outline: as §1
# [6] = test system: THRa:RXRa (NR concentration 90 nM, RXRa partner concentration 90 nM)
# Outline: as §1
# [7] = test system: THRa homodimer (NR concentration 90 nM)
# Outline: as §1
# [8] = test system: VDR homodimer (NR concentration 270 nM)
# Outline: as §1
Sequence,PBM binding z-score [1],PBM binding z-score [2],PBM binding z-score [3],PBM binding z-score [4],PBM binding z-score [5],PBM binding z-score [6],PBM binding z-score [7],PBM binding z-score [8]
GCTAGCAGGCCATTTGGGTCACTTAATGACGGGC,1.82,0.913,1.22,-0.0616,0.684,1.79,0.181,0.405
CGTCCAAGGTCAAAGGTCAGTCAAGAGATGACGG,5.67,8.89,8.17,4.11,10.3,4.85,2.87,3.58
GCTGCTAGGTCAGGTTGGGCAGCTAACGGGTACG,2.36,2.43,3.88,0.101,0.717,1.91,0.583,0.178
CGATCTAGGTCAGAACAGGACAGTGAAGGATGAT,1.97,2.2,2.89,0.851,0.982,3.36,0.505,-0.107
GTACCAAGGTGAATAGGTCGTTTATGAGTAGGCG,1.75,2.69,1.2,0.0866,2,1.95,0.576,0.299
TCTTGTAGATCAACAGGAGGTTAAGAAAGATCGA,0.548,0.934,0.306,0.35,0.762,0.782,-0.703,-0.387
ATCGAAAGGTCGTAGGTGAGTATACCCACCCGAA,2.79,4.48,3.9,1.21,5.28,2.5,0.0179,1.21
CTACCAAGGTGAACAAGGTCGTAGATTACTATTC,1.98,2,1.6,0.741,2.24,3.24,1.88,1.72
GCATATAGGTAATACAAGGCGAAAGTCCGATTGT,-0.287,0.107,0.326,0.52,0.182,2.28,-0.176,-0.0927
CCGACTGGGGCAAGGCTACCATAACGCACAGCCA,0.53,0.348,0.614,-0.842,0.0101,-0.203,-0.4,-0.136
CGAACTAGGTCTTTGACAGGACAGTGAATAGTAA,0.139,0.112,0.193,0.262,-0.252,0.309,-0.0353,-0.305
CAAACTCGGTCAAGGTCAAAGTCGGTTTGTGCCA,4.47,5.26,5.55,2.48,4.82,4,3.53,4.43
CCTACTGGGCCAAAGATCATTGATTCCAATGCTC,-0.626,0.0876,-0.132,-0.275,0.0908,-0.415,-0.657,-0.324
ATCGAAAGCTCGAGGTGAGTATAGAGAAAGGGAA,-0.503,0.0363,0.189,-0.888,-0.0727,0.963,-0.199,-0.71
TCGAGTACGTTAGTCGGGGCATTCAGCCAACATA,0.0909,-0.237,-0.247,3.19,-0.238,-0.142,-0.507,1.51
TCTCGTAGATCAAAGGTTAAGAAAGCCGAAGCCT,1.36,1.65,0.587,0.764,2.94,1.14,-0.441,0.265
TCATCTAGGTAAAAGGTGAAAGTCGGTGTGGTAA,2.04,1.82,0.925,1.24,2.84,1.99,0.446,0.293
TTACCAAGGTGACGGTCGTTGATCCCTCTGTAGA,1.18,0.607,0.608,-0.779,0.836,2.01,0.865,-0.245
AGAATGAGGGTACCAAAGATCAGGGAAACGCTTG,0.0111,0.44,0.506,0.104,0.821,0.502,-0.667,-0.0915
ACAGACAGGTGAGTGAAGGGAACTCAGCTGGACG,-0.231,0.199,0.0505,-0.777,0.39,0.0282,-0.679,-0.331
ATATGTAGGTTAACGGGTCATTCAGTTTGCGCAT,2.84,3.21,2.62,1.46,3.46,2.27,0.71,2.56
TTACCAAGGCGAAGGTCGTTGATCCCTCTGTAGA,0.804,0.317,0.0659,0.0625,1.13,1,0.0881,0.564
CCTACTGGGCCAAGGTCACTGATCAGTCAAAGCA,3.91,4.17,4.29,0.302,3.92,3.6,2.65,2
CCTAGTTGGTCAAGGTCATACACGCTATAGGTAC,4.18,4.12,4.33,2.53,4.46,4.03,3.75,4.48
TCTATTAGTTGATTAGAGCAACCGAAACAGCGGA,-0.716,0.0982,0.245,0.765,0.293,-0.353,-0.739,0.18
TCGAGTAGGTTAGGGGCATTCATAATGGCGTCGA,0.847,0.406,0.583,0.422,0.801,0.804,0.251,0.868
CCTACTGGGCCATTCACAGGTCATTGATCATATG,2.72,2.69,1.66,0.46,1.34,2.01,0.728,1.17
CCTAGTTGGACAAGGTCACACACGCTATAGGTAC,4.19,4.24,4.16,1.75,4.4,3.93,3.3,3.14
